Assay outcomes as filed in PubChem.
Pf growth 48h: P. falciparum growth inhibition at 48 hours (one generation) | Potency, µM (series often up to 28.7 µM), hits mostly inhibitors | P. falciparum luciferase growth in erythrocytes, 48 h | 310,000 compounds, 5.9% hits
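Firefly luciferase activity from engineered P. falciparum reports growth; inhibitors lower the luminescent signal. Cultures contained 2% hematocrit erythrocytes at 0.1% final parasitemia.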
Pf growth 96h: inhibits malaria parasite growth, 96 h. P. falciparum luciferase reporter growth, 96 h. Potency, µM (titrated, usually from 28.7 µM), most hits filed as inhibitors. 320,000 compounds, 6.9% hits
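Luminescence readout: decreased luciferase signal marks inhibited growth of reporter-expressing P. falciparum in infected red cells (2% hematocrit, 0.05% parasitemia final), exposed to compound two generations (96 h, 37 C, 5% CO2).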
NS1 function inh: inhibitors of influenza NS1 protein function. Potency, µM (doses to about 46.1 µM). 270,000 compounds, 0.4% hits; calls by dose curve; further: actives are rising curves; nearly all actives have a fitted effect of over 50% in size
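Recovery from NS1-induced slow growth read by OD600 in budding yeast switched to galactose assay medium (pH 6.0, -URA) at 1:100 dilution. Compound 23 nl per well; the matching strain lacking NS1 serves as control.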
Sm TGR inh: inhibitors of Schistosoma mansoni thioredoxin glutathione reductase. Q962Y6. purified TGR, DTNB reduction, TNB absorbance 405 nm. Potency, µM (highest dose often 114 µM), actives largely listed as inhibitors. 360,000 compounds, 3% hits; further: nearly all actives have a fitted effect of over 60% in size
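Kinetic colorimetric format: TGR-catalysed, NADPH-driven DTNB reduction monitored via TNB absorbance. Enzyme dispensed at 20 nM; compound exposure 15 min at room temperature before reaction start.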
Shiga toxin inh: Shiga toxin inhibition | inhibition, % at 38.7 µM | 290,000 compounds, 9.2% hits | AID 2315 | Vero cells, Shiga toxin protein synthesis inhibition reporter; in the data active means inhibition mostly above about 28%, no sharp cut-off; inactive means mostly below about 43%
CHX counter: counter-screen for Shiga toxin inhibitors: cycloheximide protein synthesis inhibition | cell reporter, cycloheximide protein synthesis inhibition counterscreen | max response, % | 300,000 compounds, 12% hits; in the data active means max response mostly above about 13%, no sharp cut-off; inactive means mostly below about 14%; further: read at 38.3 µM for the half of the compounds with a filed dose
Each line names hits and unclear results; the compound was inactive in the other large screens. In the library only some 21% were active in any assay of this set; here they are far more common. Unless noted, the call rests on the fitted dose curve; in most records, active means well fitted curve in the direction sought with a large enough effect; inconclusive means small, poorly fitted or top-dose-only effect, or another doubt; inactive means no such curve, though single readings can be large; an effect the other way counts as inactive or inconclusive.

c1ccc2[nH]c(CSc3nc4ccccc4o3)nc2c1	Shiga toxin inh 137, CHX counter 42
CCC(=O)Nc1ccc(C(=O)Nc2ccc(OC)cc2[N+](=O)[O-])cc1	none
COc1ccc(-n2ncc3c(=O)n(CC(=O)Nc4ccc5c(c4)OCCO5)cnc32)cc1	Pf growth 96h 4.65µM
O=C(CN1C(=O)NC2(CCCC2)C1=O)Oc1ccc2ccc(=O)oc2c1	Sm TGR inh 56.2µM (no result: NS1 function inh, Shiga toxin inh, CHX counter)
Cc1cccc(NC(=O)CSCC(=O)Nc2cc(Cl)ccc2N2CCOCC2)c1	Pf growth 48h 12µM, Pf growth 96h inconclusive (no result: NS1 function inh, Shiga toxin inh, CHX counter)
S=c1nc(C2CCCCC2)[nH]c2ccccc12	Pf growth 96h 2.3µM
O=c1c2ccccc2nc2c3ccccc3c(NCc3ccco3)nn12	Sm TGR inh inconclusive (no result: Pf growth 48h)
COCCNC(=O)C1CC(=O)N(C2CCCCC2)C1 (stereo unspecified)	none
Cc1cc(C)n2ncc(C(=O)NCc3cccnc3)c2n1	Pf growth 96h 2.3µM
COc1ccc(-c2ccc3c(N)c(C(=O)Nc4cc(F)ccc4C)sc3n2)cc1	none (no result: Pf growth 48h, Pf growth 96h, NS1 function inh, Shiga toxin inh, CHX counter)
CCC(=O)N1CCc2cc(CNC(=O)C(CC)c3ccccc3)ccc21 (stereo unspecified)	none (no result: Pf growth 48h, Pf growth 96h, NS1 function inh, Shiga toxin inh, CHX counter)
COc1cc2ccccc2cc1C(=O)Nc1ccc(O)cc1	Pf growth 48h inconclusive, Pf growth 96h inconclusive, Shiga toxin inh 63, CHX counter 44
CCN(CC)c1ccc(C(=O)OCC(=O)Nc2ccccc2-c2ccccc2)cc1	Pf growth 48h inconclusive, Pf growth 96h 10µM, NS1 function inh inconclusive
O=c1sc2ccccc2n1Cc1ccccc1	Pf growth 96h inconclusive (no result: Sm TGR inh)
CSCC[C@H](NC(=O)[C@H](Cc1c[nH]c2ccccc12)NC(=O)CNC(=O)[C@H](Cc1ccc(O)cc1)NC(=O)[C@H](C)NC(=O)[C@H](CCC(=O)O)NC(=O)[C@H](CCC(=O)O)NC(=O)[C@H](CCC(=O)O)NC(=O)[C@H](CCC(=O)O)NC(=O)[C@H](CCC(=O)O)NC(=O)[C@H](CC(C)C)NC(=O)[C@H](Cc1c[nH]c2ccccc12)NC(=O)[C@@H]1CCCN1C(=O)CNC(=O)[C@@H]1CCC(=O)N1)C(=O)N[C@@H](CC(=O)O)C(=O)N[C@@H](Cc1ccccc1)C(=O)NCC(=O)O	none (no result: Pf growth 48h, Pf growth 96h, NS1 function inh, Sm TGR inh)
Cc1ccc(-c2nnc(SCC(=O)NC(C)(C)C)nc2-c2ccc(C)cc2)cc1	none (no result: Pf growth 48h, Pf growth 96h, NS1 function inh, Shiga toxin inh, CHX counter)
Nc1ccc2c(c1)COC2=O	Pf growth 96h inconclusive, Shiga toxin inh 83, CHX counter 34 (no result: NS1 function inh)
CCCc1nc2sc3c(N4CCCCC4)ncnc3c2c2c1CCCC2	none (no result: Pf growth 48h, Pf growth 96h, NS1 function inh, Shiga toxin inh, CHX counter)
Nc1ccc(S(=O)(=O)Nc2cccc3cccnc23)cc1	none (no result: Pf growth 48h, Pf growth 96h, NS1 function inh, Sm TGR inh)
CC(C)(C)N(Cc1ccccc1)C(=O)COC(=O)c1ccccc1SCC(=O)N1CCCC1	Pf growth 48h inconclusive, Pf growth 96h inconclusive (no result: NS1 function inh, Shiga toxin inh, CHX counter)
CC(=O)n1c2ccccc2c2nc(NC(C)C)sc21	CHX counter 16 (no result: Pf growth 48h)
COc1ccc(OC)c(CN2CCN(C(=O)c3cccc4ccccc34)CC2)c1	none
COc1ccc2c(c1)C(C)=CC(C)(C)N2S(=O)(=O)c1ccc(C)cc1	Pf growth 48h inconclusive
Cc1cc(OCc2cc(C(=O)N3CCN(CC4CC4)CC3)no2)cc(C)c1Cl	Pf growth 96h inconclusive
COc1cc(NC(=O)CCc2c(C)n(C)c3cc(-c4ccccc4C)nn3c2=O)cc(OC)c1OC	none (no result: Pf growth 48h, Pf growth 96h, NS1 function inh, Shiga toxin inh, CHX counter)
COc1ccc(NS(=O)(=O)c2cc(NC(=O)c3cccc(OCc4c(C)noc4C)c3)ccc2OC)cc1	Pf growth 48h 9.3µM, Pf growth 96h 6.6µM, NS1 function inh inconclusive
N#CC(=C1CCCC1)c1nc(-c2cc3ccccc3oc2=O)cs1	Shiga toxin inh 51, CHX counter 32
COc1ccccc1CN1C[C@@H]2C[C@@H](C3=Cc4cccc(OC)c4OC3)N3CCC[C@@]23C1=O	Pf growth 48h 4.7µM
O=C(O/N=C1/CCCc2occc21)c1ccc(Cl)cc1Cl	Pf growth 48h inconclusive, Shiga toxin inh 86, CHX counter 54
O=C(NC(=S)NNC(=O)c1ccccc1F)c1cccnc1	Shiga toxin inh 54.6, CHX counter 20.3
Cc1ccc(NS(=O)(=O)c2cc(C(=O)Nc3cccc([N+](=O)[O-])c3)ccc2C)cc1	Pf growth 48h inconclusive, NS1 function inh inconclusive
Cc1cccc(Cc2nnc(CCC(=O)N(CC3CC3)CC3CCCO3)o2)c1 (stereo unspecified)	Pf growth 96h inconclusive, Shiga toxin inh 58, CHX counter 47
Cc1ccc(C(=O)CCC(=O)NNC(=O)c2ccccc2O)cc1	Pf growth 48h inconclusive (no result: NS1 function inh, Shiga toxin inh, CHX counter)
O=C(O)Cn1cc2c(n1)CCCCC2	none
c1ccc(N2OCC3Cn4c(nc5ccccc54)C32)cc1 (stereo unspecified)	Sm TGR inh inconclusive, Shiga toxin inh 42.0, CHX counter 26.5
COc1ccccc1NC(=O)c1nnn(-c2ccc(F)cc2)c1C	none (no result: Pf growth 48h, Pf growth 96h, NS1 function inh, Shiga toxin inh, CHX counter)
COc1ccc(CCN2C(=O)CC(NC34CC5CC(CC(C5)C3)C4)C2=O)cc1OC (stereo unspecified)	Pf growth 48h inconclusive, Sm TGR inh 40µM
CC(=O)N(Cc1cccnc1)c1cccc(-c2nc3ccccc3s2)c1	Pf growth 48h inconclusive
CC1CCCCN1CCCNC(=O)c1[nH]c2ccccc2c1Sc1ccc(Cl)cc1 (stereo unspecified)	none (no result: Pf growth 48h, Pf growth 96h, NS1 function inh, Shiga toxin inh, CHX counter)
O=C(NCCO)C(c1ccccc1)c1ccccc1	Pf growth 96h inconclusive, Sm TGR inh inconclusive
COc1ccc(C(=O)[C@H]2[C@H]3C(=O)N(c4ccc(OC(C)=O)cc4)C(=O)[C@H]3C3C=CC=NN32)cc1 (stereo partly specified)	Sm TGR inh inconclusive
Cn1cnc(S(=O)(=O)Nc2cc(-c3ccc(Cl)cc3)nn2C)c1	none
COc1cc(/C=N/N2C(=O)c3ccccc3C2=O)ccc1O	CHX counter 20
O=C(NCCc1ccccc1)c1ccccc1Cl	CHX counter 13
Cc1cnc(NC(=O)CC2CCCC2)s1	Shiga toxin inh 105, CHX counter 49 (no result: NS1 function inh)
COc1ccccc1NC1=C(Cl)C(=O)N(C2CCCCC2)C1=O	Pf growth 48h inconclusive
O=C(COC(=O)/C=C/c1ccco1)NCc1ccco1	Sm TGR inh inconclusive
CCC(C)NC(=O)c1ccc2c(c1)nc1n2CCCCC1 (stereo unspecified)	none (no result: Pf growth 48h, Pf growth 96h, NS1 function inh, Shiga toxin inh, CHX counter)
O=C(Nc1ccc(NC(=O)C2CC2)cn1)c1ccccc1Cl	Shiga toxin inh 50, CHX counter 33 (no result: Pf growth 96h)
CC(=O)Nc1ccn(C2OC(C(COC(C)=O)NC(=O)C(C)NC(=O)OC(C)(C)C)C(OC(C)=O)C2OC(C)=O)c(=O)n1 (stereo unspecified)	none (no result: Pf growth 48h, Pf growth 96h, NS1 function inh, Sm TGR inh)
CC(C)CCC(CC(C)O)C(=O)NNC(=S)Nc1ccccc1 (stereo unspecified)	none
O=C(CCNS(=O)(=O)c1ccc(Br)cc1)N1CCN(c2ccccc2O)CC1	Pf growth 48h 10.4µM, Pf growth 96h inconclusive (no result: NS1 function inh, Shiga toxin inh, CHX counter)
O=C(N/N=C/c1ccccn1)c1ccc(Cl)c(Cl)c1	Pf growth 48h 14.7µM, Pf growth 96h inconclusive, Shiga toxin inh 68.9, CHX counter 43.9
NC(=O)c1cc(C(=O)Cc2ccc(Cl)cc2)c[nH]1	Shiga toxin inh 40.4, CHX counter 22.6
O=C(NCc1cccnc1)c1cnn2ccccc12	none (no result: Pf growth 48h)
CCSc1nnc(NC(=O)NC(CC)(C(F)(F)F)C(F)(F)F)s1	Pf growth 48h 12µM, Pf growth 96h inconclusive
COc1cc(NC(=S)NCC2CCCO2)c(OC)cc1Cl (stereo unspecified)	Pf growth 96h 8.3µM, Sm TGR inh inconclusive
Cc1ccc(CNS(=O)(=O)c2c(C)nc3sc(C)cn3c2=O)cc1	none (no result: Pf growth 48h, Pf growth 96h, NS1 function inh, Shiga toxin inh, CHX counter)
